Compounds without any hit were thinned out: in the full panel of roughly 83,000, 20% have a hit.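 The test compound was applied at a single concentration to cells in 96-well plates for 48 hours, and percent growth was recorded.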
Tests used:
Assay in all cases: NCI-60 one-dose screen, 48 h (100 = growth as untreated, 0 = no growth, -100 = all killed)
Details in all cases: 10 µM; active = growth percent below 10; inactive = the rest
[1] = tested on: NCI-H23 lung
[2] = tested on: NCI-H226 lung
[3] = tested on: NCI-H322M lung
[4] = tested on: HOP-62 NSCLC
[5] = tested on: NCI-H460 lung
[6] = tested on: A549/ATCC NSCLC
[7] = tested on: 786-0 renal
[8] = tested on: COLO 205 colon
[9] = tested on: DU-145 prostate
[10] = tested on: K-562 leukemia
[11] = tested on: MALME-3M melanoma
[12] = tested on: MDA-MB-231 breast
[13] = tested on: RXF 393 renal
[14] = tested on: SF-268 CNS
[15] = tested on: SF-295 CNS
[16] = tested on: SF-539 CNS
[17] = tested on: UACC-257 melanoma
[18] = tested on: M14 melanoma
[19] = tested on: HOP-92 NSCLC
[20] = tested on: NCI-H522 lung

Measured: growth

NC(C(=O)O)c1ccc([N+](=O)[O-])cc1 (stereo not drawn)
inactive: [1] 105% | [2] 103% | [3] 111% | [4] 96.5% | [5] 108% | [6] 109% | [7] 109% | [8] 104% | [9] 109% | [10] 113% | [11] 121% | [12] 90.2% | [13] 118% | [14] 105% | [15] 104% | [16] 89.3% | [17] 111% | [18] 99%

Sc1ccc(Nc2c3ccccc3nc3ccccc23)cc1
inactive: [1] 73% | [2] 91.2% | [3] 74.6% | [4] 92.4% | [19] 76.9% | [20] 40.9% | [6] 61% | [7] 95.5% | [8] 38.9% | [9] 104% | [10] 32% | [11] 86% | [12] 98% | [14] 102% | [15] 26.5% | [16] 95.5% | [17] 68.1% | [18] 96.8%

Cc1c(C(=O)O)c(=O)n(-c2ccccc2)n1C
inactive: [1] 92% | [2] 103% | [3] 122% | [4] 96.7% | [20] 104% | [6] 108% | [7] 113% | [8] 110% | [9] 118% | [10] 108% | [11] 163% | [12] 118% | [13] 119% | [14] 119% | [15] 91.4% | [16] 119% | [17] 93.8% | [18] 104%

O=C(/C=C/C(=O)c1ccccc1)c1ccccc1
inactive: [1] 99% | [2] 107% | [3] 116% | [4] 109% | [19] 96.3% | [20] 74.8% | [6] 105% | [7] 103% | [8] 70.1% | [9] 115% | [10] 41.9% | [11] 131% | [12] 110% | [13] 118% | [14] 107% | [15] 99% | [16] 114% | [17] 119% | [18] 111%

CCOC(=O)C/C(C)=N\O
inactive: [1] 100% | [2] 98.4% | [3] 97.9% | [4] 90.2% | [5] 106% | [6] 95.6% | [7] 96.1% | [8] 104% | [9] 107% | [10] 94.4% | [11] 98.9% | [12] 105% | [13] 113% | [14] 103% | [15] 91.6% | [16] 107% | [18] 101%

COC(=O)/C=C/C(=O)NC(N)=O
inactive: [1] 94.7% | [2] 94.1% | [3] 107% | [4] 98.8% | [5] 105% | [7] 103% | [8] 105% | [9] 105% | [10] 105% | [11] 97.4% | [12] 108% | [13] 95.2% | [14] 104% | [15] 95.2% | [16] 96.8% | [18] 106%

CCCCCCCCOC(=O)c1ccccn1
inactive: [1] 91.5% | [2] 104% | [3] 98.9% | [4] 93.5% | [5] 109% | [6] 107% | [8] 106% | [9] 102% | [10] 115% | [11] 117% | [12] 95.2% | [13] 116% | [14] 97.6% | [15] 133% | [16] 96.9% | [17] 107%

S=C1NCc2cncnc2N1
inactive: [1] 109% | [2] 101% | [3] 114% | [4] 93.5% | [5] 106% | [6] 98.2% | [7] 106% | [8] 111% | [9] 112% | [10] 93% | [11] 112% | [12] 132% | [13] 105% | [14] 107% | [15] 94.2% | [16] 92.7% | [18] 103%

COCCCNC(=O)c1nnn2c1nc(N)c1cc(Cl)ccc12
inactive: [1] 98.4% | [2] 94.1% | [3] 88.9% | [4] 80.4% | [5] 102% | [6] 106% | [7] 96.6% | [8] 77.7% | [9] 105% | [10] 34.6% | [11] 65.1% | [12] 100% | [13] 103% | [14] 94.1% | [15] 91.7% | [16] 94% | [18] 79.3%

CCOc1ccc(/C=N/N=C(N)N)cc1OCC
inactive: [1] 92% | [2] 93.3% | [3] 110% | [4] 106% | [19] 99.4% | [20] 99.2% | [6] 95.7% | [7] 100% | [8] 107% | [9] 117% | [10] 98.7% | [11] 113% | [12] 108% | [13] 111% | [14] 96.2% | [15] 95.9% | [16] 99.8% | [17] 89.7% | [18] 99.3%

CCCCN(CCCC)CCCO
inactive: [1] 104% | [2] 104% | [3] 136% | [4] 106% | [5] 109% | [6] 106% | [7] 109% | [8] 105% | [9] 110% | [10] 114% | [11] 129% | [12] 116% | [13] 119% | [14] 101% | [15] 124% | [16] 101% | [17] 113% | [18] 108%

COc1ccccc1N=Nc1c(O)ccc2cc(S(=O)(=O)O)ccc12
inactive: [1] 86.8% | [2] 98.2% | [3] 99.1% | [4] 82.7% | [19] 84.7% | [20] 85.7% | [6] 100% | [7] 107% | [8] 104% | [9] 111% | [10] 98.1% | [11] 109% | [12] 93.2% | [13] 104% | [14] 96.5% | [15] 94.2% | [16] 103% | [17] 95.8% | [18] 99.7%

Cc1c(O)cnc2nn(-c3ccccc3)c(=N)n12
inactive: [1] 102% | [2] 100% | [3] 114% | [4] 98.3% | [5] 103% | [6] 96.1% | [7] 102% | [8] 123% | [9] 110% | [10] 101% | [11] 124% | [12] 103% | [13] 111% | [14] 113% | [15] 99.1% | [16] 99.6% | [18] 114%

COC(=O)c1ccc(NC(=O)CCl)cc1
inactive: [1] 85.3% | [2] 118% | [3] 95.7% | [4] 88.5% | [5] 47.5% | [6] 79.2% | [7] 93.5% | [8] 103% | [9] 103% | [10] 70.9% | [11] 79.9% | [12] 64.9% | [13] 95.7% | [14] 89.5% | [15] 69.3% | [16] 96.7% | [17] 60.4% | [18] 90.4%

CCC/C=C(\C)C(C)(C#N)C(=O)OCC (stereo not drawn)
inactive: [1] 116% | [2] 101% | [3] 111% | [4] 99.1% | [5] 108% | [6] 95.7% | [7] 110% | [8] 110% | [9] 124% | [10] 100% | [11] 107% | [12] 122% | [13] 105% | [14] 118% | [15] 112% | [16] 102% | [17] 86.2% | [18] 116%

CCOc1ccccc1/C=N/Nc1nc2ccccc2o1
inactive: [1] 91.8% | [2] 103% | [3] 113% | [5] 102% | [19] 87.9% | [20] 110% | [6] 98.6% | [7] 116% | [8] 121% | [9] 110% | [10] 95.7% | [11] 97.5% | [12] 82.8% | [13] 112% | [14] 108% | [15] 108% | [16] 104% | [17] 113%

O=C(O)CSCSCC(=O)O
inactive: [1] 99.8% | [2] 95.2% | [3] 108% | [4] 91.5% | [5] 104% | [7] 103% | [8] 100% | [9] 111% | [10] 97.8% | [11] 105% | [12] 107% | [13] 97% | [14] 110% | [15] 96.6% | [16] 98.3% | [18] 108%

CC1=CC(C)(C)NC(=S)N1c1ccc(S(=O)(=O)O)c2cccc(S(=O)(=O)O)c12
inactive: [1] 101% | [2] 100% | [3] 127% | [4] 99.5% | [5] 110% | [6] 106% | [7] 112% | [8] 102% | [9] 111% | [10] 116% | [11] 115% | [12] 98.3% | [13] 107% | [14] 104% | [15] 113% | [16] 105% | [17] 112% | [18] 107%

CCCCCC(C)(CC(=O)O)CC(=O)O
inactive: [1] 115% | [2] 97% | [3] 113% | [4] 101% | [5] 108% | [6] 101% | [7] 107% | [8] 116% | [9] 122% | [10] 106% | [12] 138% | [13] 101% | [14] 122% | [16] 105% | [17] 101% | [18] 109%

— PubChem BioAssay (NCI)
